JMJD2A Tudor – inhibitors of human JMJD2A Tudor domain; O75164; AlphaScreen JMJD2A-Tudor / H3K4me3 peptide binding; Potency, µM (doses to about 114 µM), for inactives: at the top dose activity change, negative = inhibition, hits mostly inhibitors; 390,000 tested, 4.4% active; note: potency is the fitted concentration of half-maximal effect; % is set by controls: 0 for no effect and ±100 for the full control effect; nearly all actives have a fitted effect of over 50% in size
HP1b chromo inh – inhibitors of HP1-beta chromodomain binding to methylated histone tails | P83916 | AlphaScreen HP1-beta / biotin-H3K9me3 peptide binding | Potency, µM (titrated, usually from 114 µM), for the others: at the highest dose activity change, negative = inhibition, hits mostly inhibitors | 390,000 tested, 0.56% active | AID 540317; note: potency is the fitted concentration of half-maximal effect; nearly all actives have a fitted effect of over 70% in size
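Compound inhibition of the preformed complex between 50 nM HP1-beta and 50 nM biotinylated H3K9me3 peptide was read by AlphaScreen. Buffer was PBS pH 7.4 with 0.01% Tween-20. Incubations ran 30 min at room temperature, with 10 ug/mL donor/acceptor beads.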
BAZ2B inh – BAZ2B (human) inhibition; Q9UIF8; Potency, µM (top dose mostly 114 µM), inactives show top-dose activity change, negative = inhibition, usual class: inhibitors; 360,000 tested, 4.4% active; AID 504333; AlphaScreen BAZ2B-H3K14Ac peptide displacement; note: potency is the fitted concentration of half-maximal effect; % is set by controls: 0 for no effect and ±100 for the full control effect; nearly all actives have a fitted effect of over 60% in size
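Protein-peptide AlphaScreen: BAZ2B 50 nM, b-H3K14Ac 50 nM, 1x PBS pH 7.4 + 0.01% Tween-20. Preincubation 30 min RT; cpd 30 min RT (top 110 uM); beads 20 min RT, light-protected.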
G9a block – blocks human histone lysine methyltransferase G9a. AID 504332. 350,000 tested, 8.8% active. Potency, µM (titrated, usually from 102 µM), for inactives: at the top dose activity, negative = inhibition, usual class: inhibitors. Q96KQ7. G9a H3K9 monomethylation, AlphaScreen, 2 h; note: potency is the fitted concentration of half-maximal effect; % is set by controls: 0 for no effect and ±100 for the full control effect; nearly all actives have a fitted effect of over 75% in size
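AlphaScreen read-out: biotin-H3K9 peptide (500 nM) methylation by 20 nM enzyme with 20 uM SAM, 2 h at room temperature after 15 min compound preincubation; anti-monomethyl H3K9 antibody plus donor/acceptor beads, 10 min dark.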
CtBP-E1A blk – inhibitors of CtBP/E1A interaction. AlphaScreen GST-E1A/His-CtBP binding, 1536-well; active compounds read low. activity change, % (test concentration not listed). 340,000 tested, 0.49% active; in the data active = activity change below about -65%; inconclusive = mostly about -30% to -63%; note: % is set by controls: 0 for no effect and ±100 for the full control effect
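Protein mix (5X: 125 nM each GST-E1A, His-CtBP) was incubated with pinned compound 2 h at 37 deg C in dark, in 50 mM Tris pH 8.0 buffer with 300 mM NaCl. Glutathione donor and nickel acceptor beads followed; AlphaScreen signal read after 1 h.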
Six1-Eya2 inh – Six1/Eya2 interaction inhibition; Q15475+O00167; AlphaScreen GST-Six1/His-Eya2 binding, biochemical; active compounds read low; activity change, % (no concentration beside the values); 360,000 tested, 0.56% active; in the data active = activity change below about -65%; inconclusive = mostly about -30% to -63%; note: % is set by controls: 0 for no effect and ±100 for the full control effect
Target sequence (O00167 whole entry, looked up): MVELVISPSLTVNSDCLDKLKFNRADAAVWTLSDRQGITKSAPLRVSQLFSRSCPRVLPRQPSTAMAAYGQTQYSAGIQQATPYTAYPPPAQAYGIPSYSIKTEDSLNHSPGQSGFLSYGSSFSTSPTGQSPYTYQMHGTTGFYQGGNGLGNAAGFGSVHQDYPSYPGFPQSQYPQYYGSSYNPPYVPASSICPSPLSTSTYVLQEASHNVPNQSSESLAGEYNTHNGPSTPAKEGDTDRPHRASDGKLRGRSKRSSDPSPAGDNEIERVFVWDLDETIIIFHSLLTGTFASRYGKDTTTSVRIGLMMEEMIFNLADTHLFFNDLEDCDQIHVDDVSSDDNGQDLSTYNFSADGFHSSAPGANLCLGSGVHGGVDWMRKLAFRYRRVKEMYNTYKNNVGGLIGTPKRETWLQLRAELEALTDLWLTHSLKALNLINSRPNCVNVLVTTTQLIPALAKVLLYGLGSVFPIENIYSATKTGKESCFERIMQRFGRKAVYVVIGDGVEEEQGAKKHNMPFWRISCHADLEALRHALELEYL
Target sequence (Q15475 whole entry, looked up): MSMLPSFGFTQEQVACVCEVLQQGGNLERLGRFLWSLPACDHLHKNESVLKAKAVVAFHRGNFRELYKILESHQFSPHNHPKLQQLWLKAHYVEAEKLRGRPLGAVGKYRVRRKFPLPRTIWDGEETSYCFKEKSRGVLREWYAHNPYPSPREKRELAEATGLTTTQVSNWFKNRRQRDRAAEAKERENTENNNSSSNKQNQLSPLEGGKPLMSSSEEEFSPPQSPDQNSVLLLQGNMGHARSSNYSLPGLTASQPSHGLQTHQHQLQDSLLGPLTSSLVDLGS
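AlphaScreen luminescence read after one hour at 37 °C in darkness. Pin-transferred compounds met GST-Six1 and His-Eya2 protein (5X stock 250 nM/500 nM) plus glutathione donor and Ni-chelate acceptor beads (5X, 50 ug/mL).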
An asterisk follows results filed as active; [ ] = dose if it differs, or a comment. The list is not random: actives were taken first. Their share in the collection is about 10%. Unless noted, calls come from the whole dose curve; as a rule, active = well fitted inhibition curve with a large enough effect; inconclusive = small, poorly fitted or top-dose-only effect; inactive = no such curve, though single readings can be large or run the other way.

What do the screens show for `COc1ccccc1CNCC(=O)Nc1ccc(N(C)C)cc1`?
JMJD2A Tudor: 4µM*; HP1b chromo inh: -17%; BAZ2B inh: 50µM*; G9a block: -10%[2.33 µM]; Six1-Eya2 inh: -17

What do the screens show for `O=C(Cn1c(=O)n(-c2ccccc2)c(=O)c2sc3ccccc3c21)NC1CCCC1`?
JMJD2A Tudor: -16%; HP1b chromo inh: 49%; BAZ2B inh: -1%; G9a block: -34%[59 µM]

What do the screens show for `CCn1c(-c2cc(-c3cccc(OC)c3)nc3ccccc23)n[nH]c1=S`?
JMJD2A Tudor: -36%; HP1b chromo inh: -2%; BAZ2B inh: inconclusive; G9a block: 1.1µM*; CtBP-E1A blk: -9; Six1-Eya2 inh: -14

How did Cc1cc(C)c(OCC(=O)N(C)CC(=O)Nc2ccc(N3CCOCC3)cc2)c(C)c1 do in these assays?
JMJD2A Tudor: -19%; HP1b chromo inh: 10%; BAZ2B inh: -34%; G9a block: inconclusive; CtBP-E1A blk: 4; Six1-Eya2 inh: -4

What do the screens show for `O=c1c(-c2nc3ccccc3o2)c2oc3ccccc3n2c2ccccc12`?
BAZ2B inh: 6%; G9a block: inconclusive

Results for O=C(COc1ccccc1)NNC1=NS(=O)(=O)c2ccccc21 ?
JMJD2A Tudor: -11%; HP1b chromo inh: 37%; G9a block: 45µM*; CtBP-E1A blk: -1; Six1-Eya2 inh: 6

What do the screens show for `COc1cc(-c2nc3ccccn3c2/N=C/c2cc(OC)c(OC)c(OC)c2)ccc1O`?
JMJD2A Tudor: 45µM*; HP1b chromo inh: -59%; CtBP-E1A blk: -9; Six1-Eya2 inh: -10

Results for CC(C)(C)c1n[nH]c2c1CCCC2 ?
JMJD2A Tudor: 89µM*; HP1b chromo inh: -6%; BAZ2B inh: -7%; G9a block: 5%; CtBP-E1A blk: 2; Six1-Eya2 inh: 15

What do the screens show for `CCCN1CCCc2cc(CN(CCCN3CCOCC3)C(=O)Nc3ccc(CC)cc3)ccc21`?
JMJD2A Tudor: inconclusive; HP1b chromo inh: inconclusive; BAZ2B inh: 8.9µM*; G9a block: 13µM*

What do the screens show for `S=c1[nH]nc(-c2ccco2)n1/N=C/c1ccc(Cl)cc1Cl`?
JMJD2A Tudor: 40µM*; HP1b chromo inh: -21%; BAZ2B inh: inconclusive; G9a block: inconclusive; CtBP-E1A blk: -25; Six1-Eya2 inh: -12

Results for O=C(CSc1ccc2nnc(-c3cccs3)n2n1)N1CCCC1 ?
JMJD2A Tudor: -3%; HP1b chromo inh: 47%; BAZ2B inh: inconclusive; G9a block: 18µM*; CtBP-E1A blk: 2; Six1-Eya2 inh: -29

What do the screens show for `CCOC(=O)c1sc2cc([N+](=O)[O-])cc(SCCO)c2c1N`?
JMJD2A Tudor: -6%; HP1b chromo inh: 4%; BAZ2B inh: -10%; G9a block: 7%[59 µM]; CtBP-E1A blk: -9; Six1-Eya2 inh: -14

How did O=c1[nH]c(/C=C/c2ccccc2F)nc2ccccc12 do in these assays?
JMJD2A Tudor: -28%; HP1b chromo inh: 59%; BAZ2B inh: -5%; Six1-Eya2 inh: 3

Compound activity (PubChem)
